Experimental data reported in the supplement of paper PMC3334620.
The full ranking holds about 33,000 sequences; the median of “E-score (-0.5 to 0.5)” is about -0.043, and the highest 2% start at about 0.37. Only a selection was taken, and the highest values are over-represented in it overall.

Target: T1, Upc2 (UniProt Q12151)
T1 sequence: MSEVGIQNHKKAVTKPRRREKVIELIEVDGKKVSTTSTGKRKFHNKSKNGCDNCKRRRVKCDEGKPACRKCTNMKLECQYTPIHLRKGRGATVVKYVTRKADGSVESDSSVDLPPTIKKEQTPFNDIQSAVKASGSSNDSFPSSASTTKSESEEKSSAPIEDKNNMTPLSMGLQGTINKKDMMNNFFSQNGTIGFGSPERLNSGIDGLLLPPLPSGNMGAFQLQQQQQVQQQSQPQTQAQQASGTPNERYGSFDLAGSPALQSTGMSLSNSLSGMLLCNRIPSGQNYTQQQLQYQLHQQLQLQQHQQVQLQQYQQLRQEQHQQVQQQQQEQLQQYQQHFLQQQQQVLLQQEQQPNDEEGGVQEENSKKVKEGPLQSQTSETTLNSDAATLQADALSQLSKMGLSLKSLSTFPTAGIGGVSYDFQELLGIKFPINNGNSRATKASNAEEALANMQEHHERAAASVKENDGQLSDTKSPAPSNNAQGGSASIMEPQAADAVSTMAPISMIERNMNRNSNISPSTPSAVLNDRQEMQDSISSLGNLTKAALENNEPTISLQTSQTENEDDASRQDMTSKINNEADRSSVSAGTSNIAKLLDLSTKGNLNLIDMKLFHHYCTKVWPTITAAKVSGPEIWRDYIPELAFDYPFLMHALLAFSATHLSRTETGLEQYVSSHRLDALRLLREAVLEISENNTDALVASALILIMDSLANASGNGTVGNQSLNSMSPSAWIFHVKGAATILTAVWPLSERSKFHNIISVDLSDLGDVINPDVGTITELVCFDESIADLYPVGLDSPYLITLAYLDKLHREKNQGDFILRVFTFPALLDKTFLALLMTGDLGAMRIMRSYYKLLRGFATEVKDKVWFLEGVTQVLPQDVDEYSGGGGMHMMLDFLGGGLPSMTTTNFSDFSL
Test: PBM E-score (8-mer binding enrichment) (E-score (-0.5 to 0.5)); higher = stronger / more preferred TF binding
Conditions: protein concentration: 200 nM; construct: GST-full length
In short: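 Universal all-10-mer Agilent arrays, fresh or stripped once, were converted to double-stranded form by primer extension. GST-tagged yeast transcription factors from PURExpress in vitro transcription/translation, full-length or DNA-binding domain only, were applied at about 100-200 nM and detected with fluorescent anti-GST. After masliner normalisation, the Universal PBM Analysis Suite scored each ungapped eight-base word together with its reverse complement by E-score.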

Row | Sequence | PBM E-score
1 | ACTCGTAG | 0.353
2 | CCCCGTAA | 0.308
3 | CATATCAG | -0.165
4 | AATATACA | 0.0677
5 | GTGACCGA | 0.11
6 | CGGGGTCA | 0.117
7 | ACAGTAGC | -0.0133
8 | CTCGTATC | 0.473
9 | AGAGGACG | -0.0919
10 | GAGGTAGA | -0.0305
11 | CGGGTATC | 0.135
12 | AAGCTGCG | -0.0191
13 | CCCAGCCC | -0.217
14 | AGCGAACT | 0.0961
15 | TAGAACGA | 0.383
16 | CTTTCGTC | -0.043
17 | CTCCGTAA | 0.285
18 | AACGAGGT | 0.448
19 | AGTTTAAA | 0.11
20 | CCGTAAAG | 0.395
21 | ACCTCGTA | 0.462
22 | GAACATCA | -0.0243
23 | CCTTTAAG | -0.158
24 | CAGGTACA | -0.226
25 | GTATCGGA | 0.229

Row | Sequence | PBM E-score
26 | ATAGGGAT | -0.0755
27 | CCAGAGGA | -0.256
28 | AGGAGCCG | -0.224
29 | CATGGACA | -0.178
30 | CTTTTGGA | -0.147
31 | CAGCACAA | 0.0156
32 | CGTACGAA | 0.444
33 | GGAACGCC | 0.013
34 | ACTATACG | 0.478
35 | CACTAGCC | -0.0426
36 | ATGAGATG | -0.243
37 | GGGTATAA | -0.0582
38 | ATTTTTCG | 0.0906
39 | AGCGATAT | 0.206
40 | CAACTGCG | -0.0371
41 | TGTACCAA | 0.03
42 | ACACGCGT | 0.152
43 | AGCAGACC | -0.0454
44 | CTCTTCCA | -0.0797
45 | ACTGTACT | 0.0214
46 | CAGGTCGC | 0.0637
47 | TAACGGGA | 0.0733
48 | ATGTACGC | 0.187
49 | GCACGAAA | 0.127
50 | ATCGATCG | 0.136

Row | Sequence | PBM E-score
51 | AGTAAACC | -0.0507
52 | GTGGACAC | -0.158
53 | AGGTGAAT | -0.0674
54 | AACTATGC | 0.051
55 | AAATGGCG | -0.0033
56 | ATTCAAAA | 0.0167
57 | GGTACCAC | -0.18
58 | AACGACGG | 0.437
59 | CATACGCG | 0.313
60 | GAAAACGA | 0.263
61 | CACCGTAA | 0.32
62 | GACTTAAC | 0.00959
63 | AACGAGGC | 0.444
64 | CCGACGTA | 0.225
65 | TTACTGAA | 0.182
66 | ACCTAAGA | 0.0242
67 | CCGTACAA | 0.413
68 | TGTAGGAA | -0.0273
69 | CACGACGA | 0.126
70 | TCCGTACA | 0.406
71 | AACGAATA | 0.381
72 | CTAAACGC | 0.416
73 | TACGACAA | 0.46
74 | GCGTACGC | 0.281
75 | ACCTATCA | -0.11

Row | Sequence | PBM E-score
76 | GGTATACC | 0.214
77 | ATAGTCTG | -0.124
78 | CGGTCGTA | 0.442
79 | CCGAGGCA | -0.0905
80 | GCGTACTA | 0.0874
81 | AATACGAC | 0.435
82 | ACCGACTA | 0.0499
83 | CGTCATGC | -0.202
84 | CCGTTAAA | 0.33
85 | TGTACGAA | 0.479
86 | CCCCAAGG | -0.378
87 | CGGCCGTA | 0.378
88 | CCTGCAAA | -0.0886
89 | TACGAACA | 0.452
90 | CATTTACC | -0.152
91 | AGTATATC | 0.0604
92 | CGAACGTC | 0.135
93 | AGTCTATC | -0.159
94 | CGTACCAC | 0.407
95 | CCTCGATA | -0.0083
96 | CCGATACG | 0.392
97 | AGAACGAC | 0.391
98 | CCTCTCAG | -0.352
99 | AAACGAGT | 0.477
100 | CGTACAAC | 0.439

Row | Sequence | PBM E-score
101 | AAACGATT | 0.449
102 | ATGGTACA | -0.173
103 | AGTGAGAG | -0.279
104 | AGTACGCC | -0.0728
105 | CATCCTAC | -0.0778
106 | GCTTACAA | -0.0171
107 | AGAACGTC | -0.066
108 | AAGACTTG | -0.00965
109 | AACGACCC | 0.365
110 | TCGTTTCA | 0.406
111 | CAGAATTA | -0.0215
112 | ACGTACAC | 0.297
113 | GTACGAAC | 0.467
114 | GGGTTTAC | 0.144
115 | ACGACGTA | 0.413
116 | ACCGTTTC | 0.244
117 | GGGGGCGA | -0.119
118 | TAAACGGA | 0.454
119 | GTAAAGCA | 0.223
120 | ACGAGTCT | 0.293
121 | AGCGTACG | 0.354
122 | GAACCGTA | 0.269
123 | GAATCGCA | -0.0934
124 | ACTTAACG | 0.339
125 | ACCGAAAG | 0.108

Row | Sequence | PBM E-score
126 | GGTTGTAC | 0.154
127 | GCCCCAGA | -0.09
128 | ATTTCAGG | -0.0274
129 | ACAGAGCG | -0.0821
130 | AGTATGGC | -0.129
131 | AGGTACGC | 0.163
132 | GTGTACCA | 0.0546
133 | CACGAAGA | 0.0935
134 | AGCAAGCT | -0.253
135 | GGCAGTTA | -0.21
136 | CCGGAGCA | -0.0221
137 | CTACGGTA | 0.122
138 | ATATGGTA | 0.158
139 | CTACGGAG | -0.138
140 | GAAGTGCA | -0.153
141 | CCTGTACG | 0.436
142 | GGTTCAGA | -0.186
143 | AGACGAAA | 0.196
144 | TGTAAACA | -0.0818
145 | CACGACCG | 0.00924
146 | ACCGTACA | 0.39
147 | ATATACCG | 0.194
148 | TCGCACGA | 0.0732
149 | GGTTCGTA | 0.445
150 | AGAGAATG | 0.0339

Row | Sequence | PBM E-score
151 | AGTACGAC | 0.409
152 | CAAAAGCA | 0.0182
153 | GTTGTTTA | 0.0127
154 | ACGTTAAA | 0.269
155 | TACCTGCA | -0.0203
156 | ATTGTATC | -0.2
157 | GCCGTACC | 0.379
158 | CCGTTTAA | 0.466
159 | GCAGATCA | -0.161
160 | GAGGGGAC | -0.152
161 | ATGGGCCC | -0.0858
162 | GGATACGA | 0.463
163 | CCGTAACA | 0.22
164 | CGTAAGAG | 0.316
165 | CACGAATG | 0.0101
166 | ACTGTGCG | 0.134
167 | AGTATGTA | 0.0299
168 | AGTATAAG | 0.261
169 | GCTTCGCA | 0.186
170 | ATTTCTAA | -0.105
171 | CCCTACGG | -0.0948
172 | CAGATACC | -0.184
